# TDP1 cell noCPT: qHTS for Inhibitors of human tyrosyl-DNA phosphodiesterase 1 (TDP1): qHTS in cells in absence of CPT; DT40 Tdp1-/- hTDP1 cells, no CPT, ATP luminescence, 48 h; Potency, µM (doses to about 46.2 µM), usual class: inhibitors; 15% of 420,000 active; AID 686978, 2013; note: nearly all actives have a fitted effect of over 55% in size
#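 Stably hTDP1-transfected Tdp1-null chicken DT40 cells were treated with library compounds minus camptothecin and grown for at least 48 hr at 37 °C, after which cellular ATP was quantified by luminescence.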
# RORg inh: inhibitors of mouse ROR gamma transcriptional activity. Potency, µM (highest dose often 53.6 µM), usual class: inhibitors. Drosophila S2 Gal4-RORgamma UAS-luciferase reporter, 20 h. 5.4% of 310,000 active. P51450; note: nearly all actives have a fitted effect of over 60% in size
# Target sequence (P51450 whole entry, looked up, the tested form may be a part): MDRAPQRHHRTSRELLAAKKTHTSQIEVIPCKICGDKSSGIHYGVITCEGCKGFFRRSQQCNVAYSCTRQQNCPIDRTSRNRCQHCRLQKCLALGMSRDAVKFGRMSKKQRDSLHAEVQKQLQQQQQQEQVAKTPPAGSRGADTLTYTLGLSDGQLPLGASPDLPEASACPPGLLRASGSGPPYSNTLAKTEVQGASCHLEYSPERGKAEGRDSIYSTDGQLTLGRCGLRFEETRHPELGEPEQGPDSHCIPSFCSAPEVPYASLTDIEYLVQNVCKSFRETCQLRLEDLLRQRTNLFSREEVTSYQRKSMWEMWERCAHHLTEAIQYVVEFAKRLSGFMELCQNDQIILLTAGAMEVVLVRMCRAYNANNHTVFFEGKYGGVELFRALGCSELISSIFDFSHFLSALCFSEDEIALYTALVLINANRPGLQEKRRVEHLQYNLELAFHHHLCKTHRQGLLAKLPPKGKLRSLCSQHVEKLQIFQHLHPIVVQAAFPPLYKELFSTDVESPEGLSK
#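 In this cell-based reporter format, copper sulfate (700 uM final) drives Gal4–ROR gamma fusion expression from a metallothionein promoter in Drosophila Schneider cells; compounds preincubated 1 hr, reporter read after 20 hr at ambient temperature.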
# TDP1 cell CPT: growth inhibition of DT40 Tdp1-/-;hTDP1 cells with camptothecin (screen for TDP1 inhibitors); chicken DT40 Tdp1-/-;hTDP1 cells + 20 nM CPT, ATP luminescence, 48 h; Potency, µM (top dose mostly 46.2 µM), hits mostly inhibitors; 12% of 420,000 active; AID 686979; note: nearly all actives have a fitted effect of over 55% in size
#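 Chicken DT40 Tdp1-/- cells complemented with human TDP1, 400 cells/well, exposed to compounds plus 20 nM camptothecin for at least 48 h at 37 C; viability read as ATP content by CellTiter-Glo luminescence.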
# VP16 counter: counter-screen for ROR gamma inhibitors: Gal4-VP16 reporter; Drosophila S2 Gal4-VP16 UAS-luciferase, luminescence, 20 h; Potency, µM (highest dose often 53.6 µM), usual class: inhibitors; 3.5% of 310,000 active; AID 2546;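 note: Gal4-VP16 expression switched on by copper sulfate through the metallothionein promoter; nearly all actives have a fitted effect of over 50% in size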
# LDHA block: inhibitors of human lactate dehydrogenase A; P00338; purified LDHA, NADH/diaphorase-resazurin fluorescence; hits give low values; activity change, % (values are at about 110 or 230 µM); 0.15% of 480,000 active; in the data active = activity change below about -30%; inconclusive = mostly about -25% to -30%
#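 Resorufin fluorescence (ex540/em590), read at 0 and 20 min after diaphorase/resazurin addition, reports the NADH left after a 5 min room-temperature reaction of 2 nM human LDH5 with 0.06 mM NADH and 0.2 mM pyruvate.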
# IL-1B inflam inh: inhibitors of inflammasome signaling (IL-1 beta secretion); THP-1 LPS/ATP IL-1B secretion, AlphaLISA, 16 h; hits give low values; 4.7% of 360,000 active; activity change, % at 57.5 µM; in the data active = activity change below about -50%; inconclusive = mostly about -30% to -49%
#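 Secreted IL-1B measured by AlphaLISA bead assay after 16 h compound exposure of THP-1 cells; compounds (final up to 57.5 uM) added 1 h before LPS (250 ng/mL) and ATP (1.25 mM) stimulation; lower signal means less secretion.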
# A number is an active result; n = inactive; u = inconclusive; x = not tested or not shown; [ ] = remark or other dose. Compounds with a hit are over-represented: about 18% of the library has one in this group of screens. Unless noted, calls come from the whole dose curve; as a rule, active = well fitted curve in the direction sought with a large enough effect; inconclusive = small, poorly fitted or top-dose-only effect, or another doubt; inactive = no such curve, though single readings can be large; an effect the other way counts as inactive or inconclusive.
SMILES,TDP1 cell noCPT,RORg inh,TDP1 cell CPT,VP16 counter,LDHA block,IL-1B inflam inh
Cc1sc2nc(CSCC(=O)N(CCC#N)c3ccccc3)[nH]c(=O)c2c1C,u,n,18.4µM,n,n,n
CC(=O)c1c(C)[nH]c2ccc(OCC(O)CNCCc3ccccc3)cc12 (stereo unspecified),16µM,x,u,x,n,x
Cc1ccc(C(=O)NC(=S)Nc2ccc(N3CCOCC3)cc2)c(C)c1,23.1µM,2.51µM,n,25.1µM,n,n
CC(C)(C)c1nnc2sc(SCC(=O)N3CCCCC3)nn2c1=O,u,x,u,x,n,-92
C/C(=N\NC(N)=S)c1ccc2c3c(cccc13)CC2,x,x,x,x,n,x
COc1ccccc1NC(=O)c1cccc(S(=O)(=O)N2CCN(c3ccccc3)CC2)c1,n,x,u,x,n,u
O=C(Nc1ccc2c(c1)CCC2)c1ccc(F)c(S(=O)(=O)N2CCOCC2)c1,23µM,u,u,n,n,n
O=C(Cn1cnc2c(nnn2Cc2ccccc2)c1=O)N1CCN(c2ccccc2)CC1,23µM,n,u,n,n,n
O=C(Cc1csc(NC(=O)Nc2ccc(Cl)cc2)n1)NC1CCCC1,u,x,u,x,n,-53
CCOc1ccc(CNC(=O)c2ccc(NC(=O)c3nnc(C)s3)cc2)cc1,x,x,x,x,n,x
O=C(c1cccn1-c1nnc(N2CCCCC2)s1)N1CCN(c2ccc(Cl)cc2)CC1,26µM,x,u,x,n,x
CNC(=O)C1(NC(=O)CNC(=O)CC(C)(C)C)CCCCC1,x,x,x,x,n,x
CCOc1cc(/C=C/C(=O)c2ccc(C)cc2)cc(Cl)c1O,x,x,x,x,n,x
Cc1ccc2[nH]c(=S)cc(C)c2c1,u,16µM,u,u,n,n
Cc1ccc(C(C)C)c(OCCNC(=O)c2ccccc2O)c1,26µM,n,15µM,u,n,-81
O=c1c2ccccc2nc(-c2ccccc2)n1CCCN1CCOCC1,n,n,n,n,n,n
Cc1ccc(S(=O)(=O)c2nc(-c3cccs3)oc2N2CCC(C)CC2)cc1,10.3µM,x,23.1µM,x,n,x
O=C(Nc1ccccc1)Nc1cccc(C(=O)NCC2CCCO2)c1 (stereo unspecified),x,x,x,x,n,x
COc1ccc(Cl)cc1NC(=O)COC(=O)c1[nH]c(C)c(C(C)=O)c1C,x,x,x,x,n,x
CCOC(=O)C1CCCN(S(=O)(=O)c2cc(C(=O)OC)n(C)c2)C1 (stereo unspecified),16.4µM,n,16.4µM,15.8µM,n,n
C=CCNC(=O)c1cn(CC)c2cc(N3CCN(C(=O)c4ccco4)CC3)c(F)cc2c1=O,14.6µM,n,23.1µM,n,n,n
Cc1cccc(NC(=O)Cn2c(=O)n(Cc3ccco3)c(=N)c3c4c(sc32)COC(C)(C)C4)c1,u,n,u,n,n,n
COc1ccc(CCC2=NCCN2C(CC(C)C)c2nc3ccccc3[nH]2)cc1 (stereo unspecified),16µM,x,21µM,x,n,n
CN(c1ccccc1)S(=O)(=O)c1ccc(NC(=O)c2cccs2)cc1,u,n,u,n,n,-60.2
CC(CC(=O)N1CCN(c2ccccc2)CC1)S(=O)(=O)c1ccc2c(c1)NC(=O)CO2 (stereo unspecified),u,u,21µM,n,n,n
SMILES,TDP1 cell noCPT,RORg inh,TDP1 cell CPT,VP16 counter,LDHA block,IL-1B inflam inh
CN1CCN(CCCNC(=O)c2ccc3nc(Cc4ccccc4)oc3c2)CC1,n,x,n,x,n,x
CC(C)NC(=S)NCc1cccc(Cl)c1,x,x,x,x,n,x
Cc1sc2nc(CSCC(=O)Nc3c(F)cccc3F)[nH]c(=O)c2c1C,10.3µM,x,11.6µM,x,n,n
CCn1cc(C(=O)N2CCN(c3cc(Cl)ccc3C)CC2)c2cc(OC)c(OC)cc2c1=O,u,x,12µM,x,n,x
Cc1cc(C(=O)N2CCN(c3cccc(C)c3C)CC2)c2c(C)nn(-c3ccccc3)c2n1,7.31µM,x,u,x,n,x
O=C(NC(=S)Nc1ccccc1N1CCCC1)c1ccc([N+](=O)[O-])cc1,18.4µM,0.0501µM,25.9µM,0.112µM,n,n
Cc1ccc(Cl)cc1NC(=S)N(Cc1cccnc1)Cc1ccccc1Cl,n,u,n,25.1µM,n,n
O=C(CCCOC(=O)c1cc(Cl)ccc1Cl)c1ccc(Br)cc1,x,x,x,x,n,x
Oc1ccc(/C=N/Nc2ccc(Cl)nn2)cc1O,14.6µM,n,u,n,n,n
O=C(NCC1(c2ccc(F)cc2)CC1)C1CCN(C(=O)CCc2ccccc2)CC1,x,x,x,x,n,x
O=C(COCC(=O)Nc1ccc(Oc2ccccc2)cc1)Nc1ccccc1,x,x,x,x,n,x
Cc1cc(C)c2c(=O)n(CC(=O)N3CCC(N4CCCCC4)CC3)sc2n1,14.6µM,u,14.6µM,u,n,n
C=CCNC(=S)N/N=C(/C)c1ccncc1,x,x,x,x,n,x
O=C(C[n+]1ccccc1Br)c1ccc2c(c1)CCCC2,20µM,x,u,x,n,x
C=C1C=C(C(F)F)n2ncc(C(=O)N3CCN(c4ccccc4)CC3)c2N1,u,x,11µM,x,n,x
CCOc1ccc(/C=C2\SC(=O)N(CCNC(=O)C3COc4ccccc4O3)C2=O)cc1OC (stereo unspecified),9.2µM,u,11.6µM,n,n,-53.3
O=C(c1ccc2c(c1)N(Cc1ccccc1F)C(=O)c1ccccc1S2=O)N1CCN(c2ccccc2)CC1 (stereo unspecified),16.4µM,x,23.1µM,x,n,x
CC(C[N+](C)(C)C)OC(=O)c1ccc2c(c1)OCO2 (stereo unspecified),x,x,x,x,n,x
O=C(NCC(F)(F)F)c1cc(-c2ccc3c(c2)OCCO3)nc2ccccc12,x,x,x,x,n,x
COc1ccc(-c2nc(C(=O)Nc3ccc(C(C)=O)cc3)nn2-c2cccc(Cl)c2)cc1,u,x,u,x,n,x
COc1ccc(C(=O)NNC2=C(C(=O)C(F)(F)F)CCC2)cc1,1.3µM,14µM,0.73µM,u,n,n
O=C(CCNC(=O)c1ccco1)Nc1ccc(Cl)c(C(F)(F)F)c1,n,n,n,n,n,n
CCOC(=O)Cc1csc(N/N=C/c2ccc(Cl)cc2)n1,n,u,n,n,n,n
Cc1nc(-c2ccc(Cl)cc2)sc1CCNC(=O)c1ccco1,18µM,x,21µM,x,n,x
Cc1cc(C(=O)CSc2nnc(C3COc4ccccc4O3)n2C)c(C)n1-c1ccc(F)cc1 (stereo unspecified),u,n,u,n,n,n
CCC(C)Oc1ccccc1C1CC(=O)NC2=C1C(=O)CCC2 (stereo unspecified),u,n,26µM,n,n,n

# Assay outcomes (PubChem BioAssay)
